# Data reported in PubChem BioAssay (NCATS).
# Values joined by “and” are separate entries in the source; they are usually repeats but may differ in a detail not shown here. Identical values can stand only once. Inconclusive results are not listed. A call without a number means that no potency is given here. Active and inactive are the calls of the source. Unless noted, calls follow the shape of the dose curve; as a rule, active = well fitted curve in the direction sought with a large enough effect; inconclusive = small, poorly fitted or top-dose-only effect, or another doubt; inactive = no such curve, though single readings can be large; an effect the other way counts as inactive or inconclusive.
# Key:
# [1] = Validation of Assay for Modulators of Lamin A Splicing (AID 1459; active = well fitted curve in the direction sought with a large enough effect in the signal ratio; the % refers to the signal ratio;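 also: cells exposed to compound for two days before reading; ratio rise marks activators and ratio drop marks inhibitors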)
# Summary of the method: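 HeLa S3 lamin A-EGFP/DsRed2 stable clone, 600 cells/well, Opti-MEM 2% FBS; compounds by pin tool; 48 hrs, 37 °C/5% CO2; Acumen 488 nm scan, objects 10-100 um; GFP/RFP intensity ratio.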
# [2] = Counterscreen for APE1 Inhibitors: Fluorescent Dye Displacement Validation Assay (AID 1707); also: potency is read from the fitted curve at half-maximal effect
# Summary of the method: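 Reaction mixture of 250 nM Thiazole Orange and 50 nM double-stranded abasic-site DNA was dispensed, compounds were pin-transferred, and fluorescence was read at endpoint (480 nm ex, 540 nm em). Reduced fluorescence indicated dye displacement by DNA binding.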
# [3] = biological target: Endonuclease 4 (Escherichia coli (strain K12)) (UniProt P0A6C1); experiment: Counterscreen for APE1 Inhibitors: qHTS Validation Assay for Inhibitors of Endonuclease IV (AID 1708)
# Summary of the method: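 Read-out: fluorescence rise (ex 525/em 598 nm) from incision of a TAMRA/BHQ-2 double-stranded THF abasic-site substrate (50 nM), measured kinetically; third-minus-first read difference gave reaction progress. Enzyme 2 nM.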
# [4] = qHTS for differential inhibitors of proliferation of Plasmodium falciparum line 7G8 (AID 1815);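 also: parasite growth measured after three days of incubation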; also: potency is read from the fitted curve at half-maximal effect
# [5] = qHTS for differential inhibitors of proliferation of Plasmodium falciparum line GB4 (AID 1816); settings: Potency: Plasmodium falciparum GB4 proliferation inhibition;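 also: parasite growth measured after 72 h incubation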; also: potency is read from the fitted curve at half-maximal effect
# [6] = biological target: Alpha-galactosidase A (Homo sapiens) (UniProt P06280); experiment: Counterscreen for Glucocerebrosidase Inhibitors: qHTS Assay for Human alpha-Galactosidase at pH 4.5 (AID 992)
# Chain of Alpha-galactosidase A (Homo sapiens) (P06280 whole entry, looked up): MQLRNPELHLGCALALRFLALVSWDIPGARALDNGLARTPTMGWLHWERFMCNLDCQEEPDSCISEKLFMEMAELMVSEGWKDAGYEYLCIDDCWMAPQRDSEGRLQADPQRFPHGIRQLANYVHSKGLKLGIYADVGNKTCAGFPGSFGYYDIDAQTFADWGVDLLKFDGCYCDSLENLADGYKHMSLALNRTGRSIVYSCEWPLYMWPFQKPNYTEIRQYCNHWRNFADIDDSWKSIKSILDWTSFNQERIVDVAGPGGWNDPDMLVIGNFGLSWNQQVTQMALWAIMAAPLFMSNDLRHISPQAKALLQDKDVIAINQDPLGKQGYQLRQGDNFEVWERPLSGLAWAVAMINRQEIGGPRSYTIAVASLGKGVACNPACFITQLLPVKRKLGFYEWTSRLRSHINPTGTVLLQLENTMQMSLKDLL
# Summary of the method: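 Steps: enzyme (2 nM final), then compound across 0.7 nM to 77 uM, then 80 uM fluorogenic galactopyranoside substrate; incubate 20 min at room temperature; quench at pH 10; measure fluorescence at 365/440 nm.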
# [7] = biological target: Alpha-galactosidase (Coffea arabica) (UniProt Q42656); experiment: Counterscreen for Glucocerebrosidase Inhibitors: qHTS Assay for Coffee Bean alpha-Galactosidase at pH 5.9 (AID 998)
# Chain of Alpha-galactosidase (Coffea arabica) (Q42656 whole entry, looked up): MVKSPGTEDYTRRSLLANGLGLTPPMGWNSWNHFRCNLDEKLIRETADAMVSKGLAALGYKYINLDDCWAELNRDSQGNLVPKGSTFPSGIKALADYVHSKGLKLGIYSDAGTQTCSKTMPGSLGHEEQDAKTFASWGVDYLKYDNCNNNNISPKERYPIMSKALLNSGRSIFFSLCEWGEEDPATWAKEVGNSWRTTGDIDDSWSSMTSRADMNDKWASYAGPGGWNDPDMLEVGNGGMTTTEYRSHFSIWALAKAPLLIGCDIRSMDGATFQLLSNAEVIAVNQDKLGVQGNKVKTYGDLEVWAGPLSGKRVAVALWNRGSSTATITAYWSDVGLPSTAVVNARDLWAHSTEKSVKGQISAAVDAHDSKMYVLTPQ
# Summary of the method: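 Enzyme 2 nM + cpd (0.7 nM–77 uM titration) + 4-MU-alpha-Gal 80 uM, pH 5.9 citrate/Tween-20, RT 20 min, NaOH/glycine stop pH 10, fluor 365/440. Normalized to no-enzyme and full-activity controls; Hill-fit AC50.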
# [8] = biological target: alpha-glucosidase (Oryza sativa, rice) (UniProt Q653V4); experiment: Counterscreen for Glucocerebrosidase Inhibitors: qHTS Assay for Rice alpha-Glucosidase at pH 5.0 (AID 997)
# Summary of the method: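 Endpoint fluorogenic assay at pH 5.0: compounds (0.7 nM to 77 uM) titrated against 4 nM rice enzyme and 400 uM 4-MU-alpha-glucoside for 20 min at room temperature; NaOH/glycine stop, read ex 365/em 440 nm, Hill-fitted AC50.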
# [9] = biological target: DNA repair nuclease/redox regulator APEX1 (Homo sapiens) (UniProt P27695); experiment: qHTS Validation Assay for Inhibitors of the Human Apurinic/apyrimidinic Endonuclease 1 (APE1) (AID 1705;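 also: TAMRA fluorescence gain over two minutes as APE1 cuts a quenched THF abasic duplex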)
# Chain of DNA repair nuclease/redox regulator APEX1 (Homo sapiens) (P27695 whole entry, looked up): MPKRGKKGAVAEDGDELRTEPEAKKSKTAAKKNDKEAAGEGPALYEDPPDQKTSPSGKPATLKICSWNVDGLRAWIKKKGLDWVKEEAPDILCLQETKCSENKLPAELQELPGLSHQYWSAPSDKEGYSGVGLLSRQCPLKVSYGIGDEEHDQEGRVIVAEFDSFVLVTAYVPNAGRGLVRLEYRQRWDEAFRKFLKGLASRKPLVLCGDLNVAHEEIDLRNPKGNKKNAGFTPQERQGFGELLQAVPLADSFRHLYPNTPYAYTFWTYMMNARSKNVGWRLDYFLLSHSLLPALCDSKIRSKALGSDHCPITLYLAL
# Summary of the method: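 qHTS, 1536-well. APE1 + cpd 15 min RT → 50 nM TAMRA/BHQ-2 THF-abasic dsDNA substrate → kinetic fluorescence, 3 reads/60 s; delta(read3−read1) = reaction progress. No-enzyme buffer = negative control.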
# [10] = qHTS Assay for Lipid Storage Modulators (AID 1519; calls by dose curve); settings: Drosophila S3 cells, BODIPY lipid droplet/cell ratio, laser cytometry, cells loaded with oleic acid
# Summary of the method: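 Cells seeded at 5,000 per well were treated with compounds over a concentration series and loaded with oleic acid (400 uM, as added). Lipid droplet fluorescence (488 nm excitation, 500-530 nm channel) was read by laser-scanning cytometry and normalized to 20 uM Triacsin C.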
# [11] = measured here: cell count channel max response
# [12] = measured here: lipid channel max response
smiles,measurement,setting,value
C#CCN[C@H](C)Cc1ccccc1,outcome,[1],inactive
same,Potency,[2],inactive
same,Potency,[3],inactive
same,Potency,[4],inactive
same,Potency,[5],inactive
C[N+](C)(C)CC#CCOC(=O)Nc1cccc(Cl)c1,outcome,[6],inactive
same,outcome,[7],inactive
same,outcome,[1],inactive
same,Potency,[2],inactive
NNC(=O)c1ccc(O)cc1,outcome,[6],inactive
same,outcome,[8],inactive
same,outcome,[7],inactive
same,outcome,[1],inactive
same,Potency,[9],inactive
same,Potency,[2],inactive
same,Potency,[4],inactive
same,Potency,[5],inactive
C[N+]1(C)CCOC(O)(c2ccc(-c3ccc(C4(O)C[N+](C)(C)CCO4)cc3)cc2)C1 (centres undefined),outcome,[1],inactive
same,Potency,[2],inactive
same,Potency,[3],inactive
same,Potency,[4],inactive
CCC(=O)O[C@@](Cc1ccccc1)(c1ccccc1)[C@@H](C)CN(C)C,"activity change, negative = inhibition",[10]; at 25.7 µM (top of the series),-2.5% (inactive)
same,max response,[10]; [11],-5.05%
same,max response,[10]; [12],-7.97%
C[N+](C)(C)CC#CCN1CCCC1=O,outcome,[6],inactive
same,outcome,[7],inactive
same,outcome,[1],inactive
same,Potency,[2],inactive
same,Potency,[5],inactive
C[C@@H](Cc1ccccc1)NCCC(c1ccccc1)c1ccccc1,"activity change, negative = inhibition",[10]; at 25.7 µM (top of the series),-10.7% (inactive)
same,max response,[10]; [11],-11.9%
same,max response,[10]; [12],-23.1%
O=[N+]([O-])c1cc(O)c(O)c([N+](=O)[O-])c1,outcome,[6],inactive
same,outcome,[8],inactive
same,outcome,[1],inactive
same,Potency,[2],inactive
same,Potency,[3],inactive
same,Potency,[4],inactive
same,Potency,[5],inactive
N[C@@H](CCl)C(=O)O,outcome,[1],inactive
same,Potency,[2],inactive
same,Potency,[3],inactive
same,Potency,[4],inactive
same,Potency,[5],inactive
C[Se]C[C@H](N)C(=O)O,outcome,[1],inactive
same,Potency,[2],inactive
same,Potency,[3],inactive
same,Potency,[4],inactive
same,Potency,[5],inactive
N#CC(C#N)=Cc1cc(O)c(O)c(O)c1,outcome,[6],inactive
same,outcome,[1],inactive
same,Potency,[2],inactive
same,Potency,[3],inactive
same,Potency,[4],6.31 µM (active)
same,Potency,[5],10 µM (active)
COc1ccc2c(c1)[C@@]13CCCC[C@H]1[C@@H](C2)NCC3,outcome,[1],inactive
same,Potency,[2],inactive
same,Potency,[3],inactive
same,Potency,[4],3.55 µM (active)
same,Potency,[5],7.08 µM (active)
O=P(O)(O)C(Cl)(Cl)P(=O)(O)O,outcome,[6],inactive
same,outcome,[1],inactive
same,Potency,[9],inactive
same,Potency,[2],inactive
same,Potency,[4],inactive
same,Potency,[5],inactive
Clc1ccc(N2CC3CCC(C2)N3)nn1,outcome,[1],inactive
same,Potency,[2],inactive
same,Potency,[3],inactive
same,Potency,[4],inactive
O=S(=O)(O)c1cc(O)ccc1O,"activity change, negative = inhibition",[10]; at 25.7 µM (top of the series),1.28% (inactive)
same,max response,[10]; [11],11.8%
same,max response,[10]; [12],12.6%
CN1[C@@H]2CC[C@H]1CC(OC1c3ccccc3CCc3ccccc31)C2 (some centres undefined),"activity change, negative = inhibition",[10]; at 25.7 µM (top of the series),-3.36% (inactive)
same,max response,[10]; [11],-5.63%
same,max response,[10]; [12],-11.3%
CP(=O)(O)C1=CCNCC1,outcome,[6],inactive
same,outcome,[8],inactive
same,outcome,[1],inactive
same,Potency,[2],inactive
same,Potency,[3],inactive
same,Potency,[4],inactive
same,Potency,[5],inactive
CCC1(C)CC(=O)NC(=O)C1,"activity change, negative = inhibition",[10]; at 25.7 µM (top of the series),-1.02% (inactive)
same,max response,[10]; [11],-7.91%
same,max response,[10]; [12],-9.15%
CC(Cc1ccc(OCC(=O)O)cc1)NCC(O)c1cccc(Cl)c1 (centres undefined),outcome,[1],inactive
same,Potency,[2],inactive
same,Potency,[3],inactive
same,Potency,[5],inactive
CNC(=O)OCC[N+](C)(C)C,outcome,[6],inactive
same,outcome,[8],inactive
same,outcome,[1],inactive
same,Potency,[2],inactive
same,Potency,[3],inactive
same,Potency,[4],inactive
same,Potency,[5],inactive
CCCN(CCC)[C@H]1CCc2c(F)ccc(O)c2C1,outcome,[6],inactive
same,outcome,[8],inactive
same,outcome,[7],inactive
same,outcome,[1],inactive
same,Potency,[2],inactive
same,Potency,[3],inactive
same,Potency,[4],1 µM (active)
same,Potency,[5],0.501 µM (active)
COc1ccc(OC)c(C(O)C(C)N)c1 (centres undefined),"activity change, negative = inhibition",[10]; at 57.5 µM (top of the series),12.3% (inactive) and -2.22% (inactive)
same,max response,[10]; [11],8.8% and 28.9%
same,max response,[10]; [12],25.1% and 26.8%
same,Potency,[9],inactive
same,Potency,[2],inactive
same,Potency,[3],inactive
same,Potency,[4],inactive
same,Potency,[5],inactive
NC(CCCCCP(=O)(O)O)C(=O)O (centres undefined),"activity change, negative = inhibition",[10]; at 57.5 µM (top of the series),0.489% (inactive)
same,max response,[10]; [11],-0.44%
same,max response,[10]; [12],-0.15%
same,Potency,[9],inactive
same,Potency,[2],inactive
same,Potency,[3],inactive
same,Potency,[4],inactive
same,Potency,[5],inactive
CCS(=O)(=O)Nc1cccc(C(=C2CCCCC2)c2cnc[nH]2)c1,outcome,[6],inactive
same,"activity change, negative = inhibition",[10]; at 57.5 µM (top of the series),1.44% (inactive)
same,max response,[10]; [11],56.8%
same,max response,[10]; [12],58%
same,Potency,[9],inactive
same,Potency,[2],inactive
same,Potency,[4],7.08 µM (active)
same,Potency,[5],12.6 µM (active)
NC(=O)c1ccc(OCC(O)CN2CC=C(c3ccc(F)cc3)CC2)cc1 (centres undefined),Potency,[2],inactive
same,Potency,[3],inactive
same,Potency,[5],10 µM (active)
O=c1ccc2[nH]cc(C3=CCNCC3)c2[nH]1,"activity change, negative = inhibition",[10]; at 57.5 µM (top of the series),9.75% (inactive)
same,max response,[10]; [11],9.34%
same,max response,[10]; [12],20.6%
COc1ccc2c(c1)/C(=C/c1cnc[nH]1)C(=O)N2,outcome,[6],inactive
same,Potency,[4],7.08 µM (active)
same,Potency,[5],8.91 µM (active)
CCCCCCC(C)(C)c1ccc([C@@H]2C[C@H](O)CC[C@H]2CCCO)c(O)c1,"activity change, negative = inhibition",[10]; at 57.5 µM (top of the series),-5.44% (inactive)
same,max response,[10]; [11],8.54%
same,max response,[10]; [12],2.73%
same,Potency,[2],inactive
same,Potency,[4],1.78 µM (active)
same,Potency,[5],2.24 µM (active)
C[N+]1(C)C2CCC1CC(OC(=O)c1c[nH]c3ccccc13)C2 (centres undefined),Potency,[2],inactive
same,Potency,[3],inactive
same,Potency,[4],11.2 µM (active)
same,Potency,[5],12.6 µM (active)
C[C@]12Cc3cn4c(nc3C=C1CCC1C2CC[C@@]2(C)[C@H]1CC[C@@]2(O)C#N)nc1ccccc14 (some centres undefined),Potency,[9],inactive
same,Potency,[2],inactive
same,Potency,[3],inactive
same,Potency,[4],1.26 µM (active)
same,Potency,[5],3.16 µM (active)
O=[N+]([O-])c1ccc2nc(N3CCNCC3)ccc2c1,outcome,[6],inactive
same,outcome,[8],inactive
same,outcome,[7],inactive
same,"activity change, negative = inhibition",[10]; at 57.5 µM (top of the series),0.42% (inactive)
same,max response,[10]; [11],28.4%
same,max response,[10]; [12],27.7%
same,Potency,[9],inactive
same,Potency,[2],inactive
same,Potency,[3],inactive
same,Potency,[4],8.91 µM (active)
same,Potency,[5],12.6 µM (active)
CCN(CCCl)Cc1ccccc1Br,outcome,[6],inactive
same,outcome,[8],inactive
same,outcome,[7],inactive
same,"activity change, negative = inhibition",[10]; at 57.5 µM (top of the series),-2.24% (inactive)
same,max response,[10]; [11],32.6%
same,max response,[10]; [12],31.1%
same,Potency,[2],inactive
same,Potency,[5],12.6 µM (active)
NC(N)=Nc1ccc2[nH]c3c(c2c1)C[C@@]1(O)[C@H]2Cc4ccc(O)c5c4[C@@]1(CCN2CC1CC1)[C@H]3O5,"activity change, negative = inhibition",[10]; at 57.5 µM (top of the series),-5.63% (inactive)
same,max response,[10]; [11],-1.13%
same,max response,[10]; [12],-6.88%
same,Potency,[2],inactive
same,Potency,[3],inactive
same,Potency,[4],inactive
C[N+](C)(C)CCOC(=O)CBr,outcome,[6],inactive
same,outcome,[8],inactive
same,Potency,[9],inactive
same,Potency,[2],inactive
same,Potency,[3],inactive
same,Potency,[4],inactive
same,Potency,[5],inactive
CC(=O)c1c(O)c(C)c(O)c(Cc2c(O)c3c(c(C(=O)/C=C/c4ccccc4)c2O)OC(C)(C)C=C3)c1O,Potency,[2],2.24 µM (active)
same,Potency,[3],inactive
same,Potency,[4],3.16 µM (active)
same,Potency,[5],3.16 µM (active)
